Not all results are given here. The hit rate among all sequences tested is not known here.
B1: il10ra_site1_normal_mot_8756ee2cf497b5429c717dfc0c0bcfd6_0001_000000186_0001_1_13_H_._HHH_b2_04770_af2_0001_0000400016_0000001_0_af2pred_0001 (protein)
chain: SSSSSSDEELKRVQELIRRAAKITDEEELREVLEEAKELAEELGNEILRVIVEFLLELMTSSSSS
B2: il10ra_site1_sap_15_mot_HHH_b2_04646_000000019_0001_1_20_H_._HHH_b1_08112_af2_0001_0000300009_0000001_0_0001 (protein)
chain: SSSSDVEEEVEELLEQAEELARRGNPEEAYKLLKEAAELASEANDPELQRLVVEVSRRVIGSSSS
B3: il10ra_site1_sap_24_mot_HHH_b1_04771_000000013_0001_40_56_H_._HHH_b2_02918_af2_0001_0000100007_0000001_0_0001 (protein)
chain: SSSSDDEERVKQAIRFARWLLENGDKEAAKRIVEAAQDIARKGGNEELVQELEELEEEIKSSSSS
B4: il10ra_site1_sap_20_mot_HHH_b1_04573_000000273_0001_43_57_H_._HHH_b2_07679_0001_0000100005_0000002_0_0001 (protein)
chain: SSSSSDENEEIYRLLREAAEALANGNPEEAREIVEQAVELAEEANSQVLLFNAEYLLRQINSSSS
B5: il10ra_site1_sap_24_mot_HHH_b1_00999_000000080_0001_41_55_H_._HHH_b1_05694_af2_0001_0000300017_0000001_0_0001_af2pred_dldesign_0_af2pred (protein)
chain: SSSSDPQRVVELIHEANRLVDEGRLDEAERLLEEALRLARAADDAELAAAVEKALAFVRSLSSSS
B6: il10ra_site1_normal_mot_HHH_b1_00999_000000080_0001_41_55_H_._HHH_b1_02815_0001_0000700030_0000002_0 (protein)
chain: SSSSDEEEERSKELLEELEELLRRGDQHRFLRLLQHIVRFAFEVSDEELLHEVWRLAREFGSSSS
B7: il10ra_site1_normal_mot_HHH_b1_05357_000000034_0001_23_39_H_._HHH_b2_00878_af2_0001_0000100001_0000001_0_af2pred_0001 (protein)
chain: SSSSSSDLEEEVEKLLEEAEKIEDQLRLAYVLTRAYAVANRLNDPELRELIREVAKKLSSSSSSS
B8: il10ra_site1_normal_mot_0cd074c2d6d3de76f1399c5a775575d2_0001_1_af2_000000000_0001_16_30_H_._a6da520ff4a02840130205282d0b8d49_0001_0001_0000200007_0000001_0_af2 … (protein)
chain: SREQAILYAAIVASGGDEDRIEHLLEIYYEFTGDPAVKEVLERLRAAKAAGIPAEELLKQLEAEN
B9: il10ra_site1_sap_20_mot_HHH_b1_01886_000000262_0001_1_18_H_._HHH_b1_05552_af2_0001_0000500031_0000001_0_0001_af2pred_dldesign_0_af2pred (protein)
chain: SSSSSDLAAVLAEAEALFARSKTVSPEEKEVILQRIVDLALKHENLEVAKLANELLKELSSSSSS
B10: il10ra_site1_sap_25_mot_2c1a291787c6f40772924d4e9068d803_0001_af2_000000187_0001_34_48_H_._HHH_b2_07308_af2_0001_0000400007_0000002_0_0001_af2pred_0001 (protein)
chain: SSSSSTREEVIKRVIELLREARRIEDPEEREEVLEEAHRLAEEGNNELLKFIVESLERKLSSSSS
B11: il10ra_site1_sap_16_mot_HHH_b2_06643_000000103_0001_1_18_H_._HHH_b2_07694_0001_0000100008_0000001_0_0001_af2pred_0001 (protein)
chain: SSSSSSEEEELAELALRLLVEALQHGDPELREEIKELIEEAEKVGDERVVRLLRAALRALSSSSS
B12: il10ra_site1_normal_mot_8756ee2cf497b5429c717dfc0c0bcfd6_0001_000000186_0001_1_13_H_._HHH_b2_05079_af2_0001_0000100002_0000002_1_af2pred_dldesign_0_af2pred (protein)
chain: SSSSSSELEELKNLIKEIAELLYEGKPEEARELLEKAEELAKKLGNKTALATLDYLRRQIESSSS
B13: il10ra_site1_sap_25_mot_HHH_b2_05323_000000159_0001_1_18_H_._HHH_b1_08298_af2_0001_0000500034_0000001_0_0001 (protein)
chain: SSSSDEELQEAFELLREAVEALLDGNPEEAEKLLEEARKLAEEAGNRLLRWQIEWLLEKVRSSSS
B14: il10ra_site1_normal_mot_HHH_b2_00441_000000147_0001_1_18_H_._HHH_b1_04947_af2_0001_0000200007_0000001_0_af2pred_0001 (protein)
chain: SSSSDEYLKKAIRALFRAIKRAIELGDEEVVRLALKDLRFLAREHNDEEAEELLKELEELLSSSS
B15: il10ra_site1_normal_mot_HHH_b2_00984_000000042_0001_1_20_H_._HHH_b2_07534_0001_0000600066_0000001_1 (protein)
chain: SSSSDEEEKRLEELLEEVRELLERGDPERAARLAQELLRHIFRASDEEALQELWELIKREASSSS
B16: il10ra_site1_normal_mot_HHH_b2_03328_af2_000000127_0001_1_19_H_._HHH_b1_03894_0001_0000100001_0000001_0 (protein)
chain: SSSSSSNELYELSREALELFANGNPEEAQRVVEEAIELAEELGNRVILFTLRHLLRVISSSSSSS
B17: il10ra_site1_normal_mot_HHH_b1_08477_000000091_0001_40_57_H_._HHH_b2_05084_0001_0000800035_0000001_0 (protein)
chain: SSSSDIAEETARFLLEMAERLIEQGNPEYARQALRFALRLARDAGNPELEEEIQKLLEELGSSSS
B18: il10ra_site1_normal_mot_HHH_b2_06857_af2_000000179_0001_42_54_H_._HHH_b2_07752_af2_0001_0000500038_0000002_0 (protein)
chain: SSSSNELHEELYELIRKAAELARNGNPEEAEKVLEEARKIAEELNNELAEFQIRFLERLLSSSSS
B19: il10ra_site1_sap_4_mot_HHH_b2_01447_af2_000000258_0001_1_20_H_._HHH_b1_07772_0001_0000100001_0000002_0_0001 (protein)
chain: SSSSDTRELYRLSREAMELLARGNPEEAEKVLEEAIEIAREAGDFNFLFNLEHVLKVIEQSSSSS
B20: il10ra_site1_sap_15_mot_HHH_b2_05813_000000266_0001_1_19_H_._ems_3hC_1310_0001_af2_0001_0000600040_0000002_0_0001 (protein)
chain: SSSSADEEFEFTREKYEEARELLQNGNPEEAEEVLEEAREYLKEAGNWAALFAVEVLLKQLSSSS
B21: il10ra_site1_normal_mot_HHH_b2_02537_000000065_0001_1_20_H_._HHH_b1_07925_0001_0000100001_0000001_0 (protein)
chain: SSSSTDEVFEFTRRVIEEASELFRNGNPEEAERVLEEAREYLEELGDELALRSVEHLLRAISSSS

The binders below were run against il10ra, Q13651 (assay: yeast display titration).
il10ra, Q13651, sequence (Q13651 whole entry): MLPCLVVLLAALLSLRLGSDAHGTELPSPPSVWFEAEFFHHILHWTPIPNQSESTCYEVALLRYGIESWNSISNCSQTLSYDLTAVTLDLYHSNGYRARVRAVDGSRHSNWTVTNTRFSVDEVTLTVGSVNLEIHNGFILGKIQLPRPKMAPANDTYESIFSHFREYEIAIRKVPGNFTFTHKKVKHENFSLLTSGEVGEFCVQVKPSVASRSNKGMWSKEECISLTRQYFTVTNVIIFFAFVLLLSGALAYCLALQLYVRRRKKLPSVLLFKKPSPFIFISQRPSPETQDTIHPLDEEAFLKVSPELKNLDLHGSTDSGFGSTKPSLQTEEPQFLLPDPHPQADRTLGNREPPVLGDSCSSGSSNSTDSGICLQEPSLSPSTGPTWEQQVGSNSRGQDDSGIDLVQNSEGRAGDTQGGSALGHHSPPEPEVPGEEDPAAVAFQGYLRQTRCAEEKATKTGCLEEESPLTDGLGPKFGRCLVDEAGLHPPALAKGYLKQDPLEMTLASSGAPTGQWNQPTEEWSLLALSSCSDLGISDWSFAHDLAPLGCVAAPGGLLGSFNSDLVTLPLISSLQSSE

Apparent Kd, inactive:
B1 no binding seen
B2 no binding seen
B3 no binding seen
B4 no binding seen
B5 no binding seen
B6 no binding seen
B7 no binding seen
B8 no binding seen
B9 no binding seen
B10 no binding seen
B11 no binding seen
B12 no binding seen
B13 no binding seen
B14 no binding seen
B15 no binding seen
B16 no binding seen
B17 no binding seen
B18 no binding seen
B19 no binding seen
B20 no binding seen
B21 no binding seen

— article PMC10163288
